From the supplement of paper PMC10849652
Of roughly 7,900 targets only a part is listed; those with a hit were picked by preference. About 0.6% of all pairs of compound and target were hits. A number with no mark means an inactive call.

What was measured:
Test in all cases: log2 fold change, soluble protein after heating vs DMSO (PISA); higher = thermal stabilisation; K562 cells, 10 uM, 30 min; active = over 0.2 and 3.5 SD of the protein, either way, in both replicates (recomputed)
IRAK-1-4 Inhibitor I = compound: C1COCCN1CCN2C3=CC=CC=C3N=C2NC(=O)C4=CC(=CC=C4)[N+](=O)[O-] [IRAK-1-4 Inhibitor I]
In short: (§1)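 Aliquots of K562 cells (2×10^6 cells/mL) treated with 10 μM compound for 30 min were heated for 3 min over 48°C-58°C. After pooling and extraction in PBS with 0.5% NP-40 at 4°C, soluble protein from a 21,000xg, 90 min spin was quantified by TMTpro 16plex LC-MS/MS with channel sums equalised. Thermal stability is expressed against control samples, from duplicates, as a log2 fold change.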

ibrutinib = compound: C=CC(=O)N1CCC[C@@H](n2nc(-c3ccc(Oc4ccccc4)cc3)c3c(N)ncnc32)C1 [ibrutinib]
In short: as §1

[1] = compound: CC(=O)c1cnc2ccc(-c3cc(Cl)c(O)c(Cl)c3)nc2c1N[C@H]1CC[C@H](CN(C)C)CC1
In short: as §1

ralimetinib = compound: CC(C)(C)Cn1c(N)nc2ccc(-c3[nH]c(C(C)(C)C)nc3-c3ccc(F)cc3)nc21 [ralimetinib]
In short: as §1

[2] = compound: CC(C)(O)CC(=O)NCCn1ccc2ncnc(Nc3ccc(Oc4cccc(C(F)(F)F)c4)c(Cl)c3)c21
In short: as §1

[3] = compound: CC(C)C1=C2N=C(C=C(N2N=C1)NCC3=CC=CC=C3)NCCCCCCN
In short: as §1

[4] = compound: CC(C)C[C@@H](C=O)NC(=O)[C@H](CC(C)C)NC(=O)[C@H](CC(C)C)NC(=O)OCc1ccccc1
In short: as §1

pinometostat = compound: CC(C)N(C[C@H]1O[C@@H](n2cnc3c(N)ncnc32)[C@H](O)[C@@H]1O)[C@H]1C[C@@H](CCc2nc3cc(C(C)(C)C)ccc3[nH]2)C1 [pinometostat]
In short: as §1

[5] = compound: CC1=C(C(CC(=O)N1)C2=CC=C(C=C2)C(F)(F)F)C(=O)NC3=C(C=C4C(=C3)C=NN4)F
In short: as §1

[6] = compound: CC1=C(C2=C(C=C1)C(=O)C3=CC=CC=C3N2CCCN)C
In short: as §1

[7] = compound: CC1=C(C=C(C=C1)NC(=O)C2=CC(=CC=C2)C(C)(C)C#N)NC3=CC4=C(C=C3)N=CN(C4=O)C
In short: as §1

[8] = compound: CC1=C(C=C(C=C1)NC(=O)C2=CC(=CC=C2)N(C)C)NC(=O)C3=CC=C(C=C3)O
In short: as §1

[9] = compound: CC1=CC=C(C=C1)SC2=C3C=C(SC3=CN=C2)C(=O)N
In short: as §1

[10] = compound: CC1=NC(=CC=C1)C2=C(N=C(N2)C(C)(C)C)C3=CC4=NC=CN=C4C=C3
In short: as §1

Nexturastat A = compound: CCCCN(Cc1ccc(C(=O)NO)cc1)C(=O)Nc1ccccc1 [Nexturastat A]
In short: as §1

vemurafenib = compound: CCCS(=O)(=O)Nc1ccc(F)c(C(=O)c2c[nH]c3ncc(-c4ccc(Cl)cc4)cc23)c1F [vemurafenib]
In short: as §1

[11] = compound: CCCS(=O)(=O)Nc1ccc(F)c(C(=O)c2c[nH]c3ncc(Cl)cc23)c1F
In short: as §1

[12] = compound: CCCc1cc(C)[nH]c(=O)c1CNC(=O)c1cc(-c2ccnc(N3CCN(C)CC3)c2)cc2c1cnn2C(C)C
In short: as §1

givinostat = compound: CCN(CC)Cc1ccc2cc(COC(=O)Nc3ccc(C(=O)NO)cc3)ccc2c1 [givinostat]
In short: as §1

barasertib = compound: CCN(CCCOc1ccc2c(Nc3cc(CC(=O)Nc4cccc(F)c4)[nH]n3)ncnc2c1)CCOP(=O)(O)O [barasertib]
In short: as §1

Sequence of UniProt Q9HAD4 (Q9HAD4 whole entry, looked up): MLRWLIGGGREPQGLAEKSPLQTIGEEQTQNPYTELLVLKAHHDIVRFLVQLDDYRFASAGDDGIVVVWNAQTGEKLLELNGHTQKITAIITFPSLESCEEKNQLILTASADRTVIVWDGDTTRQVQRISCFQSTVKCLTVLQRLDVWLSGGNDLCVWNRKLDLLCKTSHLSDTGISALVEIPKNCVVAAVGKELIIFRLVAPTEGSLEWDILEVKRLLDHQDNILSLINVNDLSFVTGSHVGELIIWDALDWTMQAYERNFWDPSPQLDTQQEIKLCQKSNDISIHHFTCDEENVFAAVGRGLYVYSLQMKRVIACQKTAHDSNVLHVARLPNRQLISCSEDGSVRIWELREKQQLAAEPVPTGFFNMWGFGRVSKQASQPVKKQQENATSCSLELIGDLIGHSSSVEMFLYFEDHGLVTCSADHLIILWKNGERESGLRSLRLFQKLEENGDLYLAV
Sequence of UniProt A6NHL2 (A6NHL2 whole entry, looked up): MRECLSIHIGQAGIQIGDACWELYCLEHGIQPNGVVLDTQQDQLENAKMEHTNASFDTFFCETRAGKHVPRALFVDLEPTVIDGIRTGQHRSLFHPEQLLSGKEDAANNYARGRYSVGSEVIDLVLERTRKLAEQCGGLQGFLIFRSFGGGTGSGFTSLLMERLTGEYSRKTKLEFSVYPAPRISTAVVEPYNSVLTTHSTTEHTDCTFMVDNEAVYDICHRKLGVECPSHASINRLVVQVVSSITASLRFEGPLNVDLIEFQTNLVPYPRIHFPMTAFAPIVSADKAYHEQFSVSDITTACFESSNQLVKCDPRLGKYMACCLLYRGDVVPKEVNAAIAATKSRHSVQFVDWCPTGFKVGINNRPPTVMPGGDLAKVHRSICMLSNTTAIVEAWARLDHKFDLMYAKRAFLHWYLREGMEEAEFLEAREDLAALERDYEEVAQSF
Sequence of UniProt Q9BXJ8 (Q9BXJ8 whole entry, looked up): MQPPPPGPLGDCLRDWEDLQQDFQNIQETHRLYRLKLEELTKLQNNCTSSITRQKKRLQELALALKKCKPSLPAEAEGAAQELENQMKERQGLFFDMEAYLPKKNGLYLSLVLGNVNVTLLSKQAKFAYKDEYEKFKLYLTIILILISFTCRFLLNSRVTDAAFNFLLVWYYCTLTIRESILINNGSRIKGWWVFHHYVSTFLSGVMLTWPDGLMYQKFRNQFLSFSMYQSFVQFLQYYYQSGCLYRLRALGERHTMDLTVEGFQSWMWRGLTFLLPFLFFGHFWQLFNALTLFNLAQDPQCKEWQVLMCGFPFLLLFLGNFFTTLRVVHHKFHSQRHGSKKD
Sequence of UniProt Q9UEU0 (Q9UEU0 whole entry, looked up): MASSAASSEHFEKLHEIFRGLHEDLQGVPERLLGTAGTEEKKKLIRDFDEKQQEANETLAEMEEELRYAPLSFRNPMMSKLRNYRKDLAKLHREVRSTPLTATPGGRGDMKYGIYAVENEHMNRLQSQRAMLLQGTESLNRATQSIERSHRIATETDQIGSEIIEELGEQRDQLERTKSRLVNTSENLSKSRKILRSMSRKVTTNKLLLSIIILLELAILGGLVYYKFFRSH
Sequence of UniProt Q96JC1 (Q96JC1 whole entry, looked up): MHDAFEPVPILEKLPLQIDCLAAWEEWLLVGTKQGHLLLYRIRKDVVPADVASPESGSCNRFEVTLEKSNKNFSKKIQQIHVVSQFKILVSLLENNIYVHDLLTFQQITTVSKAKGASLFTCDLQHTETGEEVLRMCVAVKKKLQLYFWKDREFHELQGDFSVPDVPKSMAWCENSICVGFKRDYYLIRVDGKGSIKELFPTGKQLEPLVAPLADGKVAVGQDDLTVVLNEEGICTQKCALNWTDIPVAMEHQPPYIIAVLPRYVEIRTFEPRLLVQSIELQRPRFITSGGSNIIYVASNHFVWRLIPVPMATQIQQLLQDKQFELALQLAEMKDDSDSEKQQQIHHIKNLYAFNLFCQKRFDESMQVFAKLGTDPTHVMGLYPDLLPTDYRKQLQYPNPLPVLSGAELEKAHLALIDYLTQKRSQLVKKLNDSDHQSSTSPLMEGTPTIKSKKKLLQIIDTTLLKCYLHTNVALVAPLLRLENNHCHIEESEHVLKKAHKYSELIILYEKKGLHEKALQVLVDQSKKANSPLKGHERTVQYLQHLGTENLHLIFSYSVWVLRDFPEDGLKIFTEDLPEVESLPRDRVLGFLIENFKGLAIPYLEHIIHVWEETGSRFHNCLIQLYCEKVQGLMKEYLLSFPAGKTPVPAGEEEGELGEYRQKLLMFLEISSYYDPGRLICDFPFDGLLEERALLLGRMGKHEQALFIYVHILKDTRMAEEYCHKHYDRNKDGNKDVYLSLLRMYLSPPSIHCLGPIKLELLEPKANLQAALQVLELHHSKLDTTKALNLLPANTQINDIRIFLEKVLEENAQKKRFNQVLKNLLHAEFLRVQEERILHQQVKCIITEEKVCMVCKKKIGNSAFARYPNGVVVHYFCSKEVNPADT
Sequence of UniProt Q16763 (Q16763 whole entry, looked up): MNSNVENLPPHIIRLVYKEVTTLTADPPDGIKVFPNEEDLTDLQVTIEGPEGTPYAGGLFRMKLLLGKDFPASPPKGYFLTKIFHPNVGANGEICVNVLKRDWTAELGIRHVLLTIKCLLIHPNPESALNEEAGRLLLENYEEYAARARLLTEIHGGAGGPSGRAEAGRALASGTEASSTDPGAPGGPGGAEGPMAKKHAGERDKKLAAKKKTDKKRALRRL
Sequence of UniProt Q9NP79 (Q9NP79 whole entry, looked up): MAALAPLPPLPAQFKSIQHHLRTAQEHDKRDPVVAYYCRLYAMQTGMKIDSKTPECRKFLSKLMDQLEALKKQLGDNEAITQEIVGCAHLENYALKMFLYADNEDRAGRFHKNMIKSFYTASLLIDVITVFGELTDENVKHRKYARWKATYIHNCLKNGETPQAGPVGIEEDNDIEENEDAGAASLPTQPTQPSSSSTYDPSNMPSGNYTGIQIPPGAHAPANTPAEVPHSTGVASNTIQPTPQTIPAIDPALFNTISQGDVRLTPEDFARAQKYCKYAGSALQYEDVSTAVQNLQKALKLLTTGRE

Work on VPS39 (UniProt Q96JC1) yielded a log2 fold change (IRAK-1-4 Inhibitor I) of -0.055, a log2 fold change (ibrutinib) of -0.015 and a log2 fold change [1] of -0.036. For the same target, the log2 fold change (ralimetinib) was -0.018, the log2 fold change [2] was -0.039 and the log2 fold change [3] was -0.265. The log2 fold change [4] was 0.031, the log2 fold change (pinometostat) was 0.032 and the log2 fold change [5] was -0.027. The log2 fold change [6] was 0.008, the log2 fold change [7] was 0.049 and the log2 fold change [8] was -0.015. For the same target, the log2 fold change [9] was 0.011, the log2 fold change [10] was 0.031 and the log2 fold change (Nexturastat A) was 0.014. For the same target, the log2 fold change (vemurafenib) was 0.041, the log2 fold change [11] was 0.059 and the log2 fold change [12] was -0.029. For the same target, the log2 fold change (givinostat) was 0.019 and the log2 fold change (barasertib) was 0.053.

With VARS2, A0A0G2JL52 the log2 fold change (IRAK-1-4 Inhibitor I) was 0.012, the log2 fold change (ibrutinib) was 0.014 and the log2 fold change [1] was -0.03. The log2 fold change (ralimetinib) was 0.064, the log2 fold change [2] was -0.074 and the log2 fold change [3] was -0.177. For the same target, the log2 fold change [4] was 0.025, the log2 fold change (pinometostat) was -0.014 and the log2 fold change [5] was 0.003. The log2 fold change [6] was 0.082, the log2 fold change [7] was -0.003 and the log2 fold change [8] was 0.005. For the same target, the log2 fold change [9] was -0.025, the log2 fold change [10] was 0.012 and the log2 fold change (Nexturastat A) was 0.005. The log2 fold change (vemurafenib) was 0.03, the log2 fold change [11] was 0.047 and the log2 fold change [12] was -0.018. For the same target, the log2 fold change (givinostat) was -0.015 and the log2 fold change (barasertib) was 0.052.

UBE2S (UniProt Q16763) was tested, and the log2 fold change (IRAK-1-4 Inhibitor I) was -0.065, the log2 fold change (ibrutinib) was -0.035 and the log2 fold change [1] was -0.037. The log2 fold change (ralimetinib) was 0.03, the log2 fold change [2] was -0.034 and the log2 fold change [3] was 0.018. It also gave a log2 fold change [4] of 0.125, a log2 fold change (pinometostat) of -0.05 and a log2 fold change [5] of -0.004. For the same target, the log2 fold change [6] was -0.055, the log2 fold change [7] was 0.024 and the log2 fold change [8] was -0.015. It also gave a log2 fold change [9] of 0.004, a log2 fold change [10] of 0.009 and a log2 fold change (Nexturastat A) of 0.057. The log2 fold change (vemurafenib) was 0.013, the log2 fold change [11] was 0.049 and the log2 fold change [12] was -0.007. It also gave a log2 fold change (givinostat) of 0.044 and a log2 fold change (barasertib) of 0.03.

With TUBAL3 (UniProt A6NHL2) the log2 fold change (IRAK-1-4 Inhibitor I) was -0.046, the log2 fold change (ibrutinib) was -0.005 and the log2 fold change [1] was -0.039. The log2 fold change (ralimetinib) was -0.044, the log2 fold change [2] was -0.047 and the log2 fold change [3] was 0.003. It also gave a log2 fold change [4] of -0.102, a log2 fold change (pinometostat) of -0.108 and a log2 fold change [5] of 0.11. The log2 fold change [6] was -0.094, the log2 fold change [7] was 0.152 and the log2 fold change [8] was -0.062. For the same target, the log2 fold change [9] was 0.005, the log2 fold change [10] was 0.094 and the log2 fold change (Nexturastat A) was -0.106. The log2 fold change (vemurafenib) was 0.121, the log2 fold change [11] was -0.033 and the log2 fold change [12] was -0.207. The log2 fold change (givinostat) was 0.006 and the log2 fold change (barasertib) was -0.028.

In the case of TMEM120A (UniProt Q9BXJ8), the log2 fold change (IRAK-1-4 Inhibitor I) is reported as -0.066, the log2 fold change (ibrutinib) is reported as -0.183 and the log2 fold change [1] is reported as -0.068. The log2 fold change (ralimetinib) was -0.003, the log2 fold change [2] was -0.429 and the log2 fold change [3] was -0.006. It also gave a log2 fold change [4] of -0.078, a log2 fold change (pinometostat) of 0.093 and a log2 fold change [5] of -0.065. The log2 fold change [6] was 0.051, the log2 fold change [7] was 0.181 and the log2 fold change [8] was 0.007. For the same target, the log2 fold change [9] was 0.115, the log2 fold change [10] was -0.004 and the log2 fold change (Nexturastat A) was -0.259. The log2 fold change (vemurafenib) was 0.06, the log2 fold change [11] was 0.085 and the log2 fold change [12] was -0.007. The log2 fold change (givinostat) was 0.116 and the log2 fold change (barasertib) was -0.006.

WDR41 (UniProt Q9HAD4) showed a log2 fold change (IRAK-1-4 Inhibitor I) of -0.024, a log2 fold change (ibrutinib) of -0.022 and a log2 fold change [1] of -0.023. The log2 fold change (ralimetinib) was -0.036, the log2 fold change [2] was -0.077 and the log2 fold change [3] was -0.271 (active). It also gave a log2 fold change [4] of -0.026, a log2 fold change (pinometostat) of 0.012 and a log2 fold change [5] of 0.127. For the same target, the log2 fold change [6] was -0.001, the log2 fold change [7] was 0.044 and the log2 fold change [8] was 0. For the same target, the log2 fold change [9] was -0.007, the log2 fold change [10] was 0.001 and the log2 fold change (Nexturastat A) was 0.002. For the same target, the log2 fold change (vemurafenib) was 0.008, the log2 fold change [11] was 0.036 and the log2 fold change [12] was -0.011. It also gave a log2 fold change (givinostat) of -0.04 and a log2 fold change (barasertib) of 0.033.

VTI1B (UniProt Q9UEU0) was tested, and the log2 fold change (IRAK-1-4 Inhibitor I) was -0.074, the log2 fold change (ibrutinib) was 0.027 and the log2 fold change [1] was -0.033. For the same target, the log2 fold change (ralimetinib) was -0.081, the log2 fold change [2] was 0.08 and the log2 fold change [3] was -0.261 (active). For the same target, the log2 fold change [4] was 0.002, the log2 fold change (pinometostat) was -0.057 and the log2 fold change [5] was -0.001. For the same target, the log2 fold change [6] was 0.012, the log2 fold change [7] was -0.038 and the log2 fold change [8] was 0.006. It also gave a log2 fold change [9] of -0.008, a log2 fold change [10] of -0.014 and a log2 fold change (Nexturastat A) of 0.036. It also gave a log2 fold change (vemurafenib) of -0.03, a log2 fold change [11] of 0.009 and a log2 fold change [12] of -0.034. The log2 fold change (givinostat) was -0.04 and the log2 fold change (barasertib) was -0.007.

With VTA1 (UniProt Q9NP79) the log2 fold change (IRAK-1-4 Inhibitor I) was -0.02, the log2 fold change (ibrutinib) was -0.001 and the log2 fold change [1] was -0.013. For the same target, the log2 fold change (ralimetinib) was -0.009, the log2 fold change [2] was -0.074 and the log2 fold change [3] was -0.12. The log2 fold change [4] was -0.007, the log2 fold change (pinometostat) was -0.041 and the log2 fold change [5] was 0.012. For the same target, the log2 fold change [6] was 0.068, the log2 fold change [7] was 0.011 and the log2 fold change [8] was -0.019. The log2 fold change [9] was 0.044, the log2 fold change [10] was 0.034 and the log2 fold change (Nexturastat A) was -0.041. It also gave a log2 fold change (vemurafenib) of 0.042, a log2 fold change [11] of 0.082 and a log2 fold change [12] of -0.065. It also gave a log2 fold change (givinostat) of -0.005 and a log2 fold change (barasertib) of 0.041.
